# High-throughput results from PubChem BioAssay.
# HT1080-NT tox: qHTS for induction of synthetic lethality in tumor cells producing 2HG: qHTS for the HT-1080-NT fibrosarcoma cell line. Potency, µM (titrated, usually from 46.1 µM), usual class: cytotoxic. HT-1080-NT fibrosarcoma viability, CellTiter-Glo ATP luminescence, 48 h. 360,000 compounds, 1.6% hits;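 further: NT is the 2HG producing partner of a matched IDH1 knockdown line; nearly all actives have a fitted effect of over 55% in size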
#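 HT-1080-NT fibrosarcoma cells (2HG-overproducing), 750 cells/well in RPMI with 5% FBS, dosed after 2 h and incubated 48 h at 37C. CellTiter-Glo luminescence normalized to DMSO and no-cell wells; concentration-response curves fitted and classed.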
# KB-3-1 tox: qHTS assay for MDR1-selective chemotherapeutics: Primary screen using the parental adenocarcinoma cell KB-3-1 | KB-3-1 viability, CellTiter-Glo ATP luminescence, 72 h | Potency, µM (titrated, usually from 46.1 µM), most hits filed as cytotoxic | 400,000 compounds, 1.4% hits | AID 1347075, 2019; further: nearly all actives have a fitted effect of over 60% in size
#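 Parental KB-3-1 viability, qHTS format: 72 h compound exposure, 37 °C; CellTiter-Glo; media-only wells and DMSO plates as controls; concentration-effect fits on corrected data.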
# TDP1 cell CPT: qHTS for Inhibitors of human tyrosyl-DNA phosphodiesterase 1 (TDP1): qHTS in cells in presence of CPT. 420,000 compounds, 12% hits. Potency, µM (series often up to 46.2 µM), hits mostly inhibitors. chicken DT40 Tdp1-/-;hTDP1 cells + 20 nM CPT, ATP luminescence, 48 h; further: nearly all actives have a fitted effect of over 55% in size
#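 Cell growth measured by CellTiter-Glo luminescence after a minimum 48 h, 37 C compound exposure with 20 nM CPT in Tdp1-knockout DT40 cells stably expressing hTDP1, seeded 400/well; qHTS titration format.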
# TDP1 cell noCPT: qHTS for Inhibitors of human tyrosyl-DNA phosphodiesterase 1 (TDP1): qHTS in cells in absence of CPT. DT40 Tdp1-/- hTDP1 cells, no CPT, ATP luminescence, 48 h. Potency, µM (top dose mostly 46.2 µM), hits mostly inhibitors. 420,000 compounds, 15% hits. AID 686978, 2013; further: nearly all actives have a fitted effect of over 55% in size
#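 DT40 Tdp1-/-;hTDP1 cells, no CPT (DMSO vehicle only), 400 cells/well; compounds pin-transferred; ≥48 hr, 37 °C; CellTiter-Glo 30 min RT dark, luminescence read.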
# KB-V1 MDR tox: qHTS assay for MDR1-selective chemotherapeutics: Primary screen using the drug-selected MDR subline cells KB-V1 | Potency, µM (highest dose often 46.1 µM), actives largely listed as cytotoxic | KB-V1 MDR cells viability, CellTiter-Glo, 72 h | 400,000 compounds, 3.4% hits; further: nearly all actives have a fitted effect of over 60% in size
#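 Luminescent ATP read-out (CellTiter-Glo, 10 min) measures survival of drug-selected KB-V1 MDR cells after 72 h, 37 degrees C compound exposure. Medium: phenol-red-free DMEM, 10% FBS. Values from fitted concentration-response curves.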
# HT1080 IDH1KD tx: qHTS for induction of synthetic lethality in tumor cells producing 2HG: qHTS for the HT-1080-IDH1KD cell line; Potency, µM (doses to about 46.1 µM), actives largely listed as cytotoxic; 360,000 compounds, 2% hits; HT-1080 IDH1 knockdown viability, ATP luminescence, 48 h
#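 Knockdown cells (IDH1KD HT-1080) received compounds 2 h after plating at 750 cells/well and were kept 48 h at 37 °C in 5% FBS RPMI. A CellTiter-Glo luminescence read gave % activity for curve fitting.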
# Numbers stand for hits; 0 = inactive; ? = inconclusive; - = not tested or not shown; [ ] = another dose, or the depositor's remark. In the library only some 19% were active in any assay of this set; here they are far more common. The call rests on the fitted dose curve; in most records, active means well fitted curve in the direction sought with a large enough effect; inconclusive means small, poorly fitted or top-dose-only effect, or another doubt; inactive means no such curve, though single readings can be large; an effect the other way counts as inactive or inconclusive.
SMILES,HT1080-NT tox,KB-3-1 tox,TDP1 cell CPT,TDP1 cell noCPT,KB-V1 MDR tox,HT1080 IDH1KD tx
CCC(=O)N1CCc2cc(CNS(=O)(=O)c3ccc(C(C)C)cc3)ccc21,-,0,?,?,0,-
COc1ccccc1CCC(=O)Nc1ccc2c(c1)c(=O)n(C)n2Cc1ccc(F)cc1,3.26µM,8.2µM,4.61µM,5.17µM,?,5.8µM
CCOC(=O)c1c(-c2ccc(C)cc2)csc1NC(=O)/C(C#N)=C/c1ccc(O)c(OC)c1,0,0,?,14.6µM,0,0
COc1ccccc1-c1ccnc(-n2ncc(C(=O)N[C@H]3CCCCNC3=O)c2C2CC2)n1,-,-,?,20.6µM,-,-
CCc1nc2c(cnn2-c2ccc(Cl)cc2)c(=O)n1-c1ccc2c(c1)OCCO2,0,?,?,18µM,0,0
COc1ccc(OCCNC(=O)c2ccc3nc(C)c(N(C)C(=O)CCc4ccccc4)n3c2)cc1,0,0,23µM,?,0,0
c1ccc(N/N=C(\Cc2ncc[nH]2)c2ccccc2)cc1,0,0,0,0,?,0
S=C(NCc1ccco1)N1CCN(Cc2ccc(Cl)cc2Cl)CC1,0,?,?,23µM,?,0
Cc1ccc(NC(=O)C2CCN(S(=O)(=O)c3ccc4c(c3)OCCCO4)CC2)nc1,?,16µM,?,?,?,0
O=C(NC1CCCCCC1)C1CCN(C(=O)c2ccc(Br)cc2)CC1,0,0,20.6µM,14.6µM,0,0
COc1cc(C(=O)NCC(=O)OCc2ccc(F)cc2)cc(OC)c1OC,0,0,0,0,0,0
O=C(CN1C(=O)CCC1=O)NCC12CC3CC(CC(C3)C1)C2,0,0,?,26µM,0,0
COc1ccc(NC(=O)CCN2C(=O)[C@@H]3[C@H](C2=O)[C@H]2C=C[C@@H]3C2)cc1,18.4µM,0,?,0,0,?
CSc1ccccc1NC(=O)C1=COCCO1,0,0,0,0,0,0
COc1ccc(CN2CCN(C(=O)c3ccco3)CC2)cc1OCc1ccccc1,0,?,?,14.6µM,0,0
O=C(Nc1cccc(S(=O)(=O)N2CCCCCC2)c1)c1ccc(=O)[nH]c1,0,0,?,18.4µM,0,0
O=C(NC1CCCCC1)c1cc([N+](=O)[O-])ccc1N1CCCCC1,0,0,0,0,9.2µM,0
Cc1c(C(=O)NCCc2cccnc2)cnn1-c1ncc2c(n1)-c1ccccc1CC2,-,-,0[9.04 µM],?,-,-
O=C(CCCCn1c(=O)[nH]c2ccsc2c1=O)N1CCN(c2cccc(C(F)(F)F)c2)CC1,-,0,12µM,9.2µM,0,-
O=c1[nH]c(-c2ccccn2)nc2sc(-c3ccccc3)cc12,?,?,2.3µM,2.1µM,?,0
CCc1c(C)c(C#N)c2nc3ccccc3n2c1NCc1ccco1,0,0,23µM,?,?,0
COc1cc2nc(N3CCCN(C)CC3)nc(NC3CCOCC3)c2cc1OC,0,-,11.2µM,7.08µM,-,0
O=c1cc(-c2ccccc2)oc2c1ccc1ccccc12,-,-,0,?,-,-
CCOC(=O)N1CCN(S(=O)(=O)CCNC(=O)c2ccc(F)cc2)CC1,0,0,0,0,0,0
N#Cc1c(-c2ccco2)cc(-c2ccc(F)cc2)nc1N,0,0,?,18.4µM,0,0[9.24 µM]
SMILES,HT1080-NT tox,KB-3-1 tox,TDP1 cell CPT,TDP1 cell noCPT,KB-V1 MDR tox,HT1080 IDH1KD tx
COc1ccc(N(C(=O)c2ccc(OC)c(OC)c2)S(=O)(=O)c2ccc(Cl)cc2)cc1,-,0,25.9µM,20.6µM,0,-
COc1ccc(CN(Cc2ccccc2)C(=O)c2ccco2)cc1COc1ccc(NC(C)=O)cc1,0,-,?,?,-,0
CCN(CC)CCNC(=O)Cn1ncc2c([nH]c3ccccc32)c1=O,-,0,0,0,0,-
O=C1C2C3C=CC(c4ccccc4)(C2C(=O)N1c1cccc(Cl)c1)C1C(=O)N(c2cccc(Cl)c2)C(=O)C31 (stereo unspecified),0,?,15µM,15µM,0,0
CCc1ccccc1NC(=O)c1cc(S(=O)(=O)NC2CCCC2)ccc1F,-,0,?,21µM,0,-
O=C1C(=O)c2ncccc2-c2cccnc21,-,-,5.96µM,5.31µM,-,-
CCCCOc1ccc(/C=C/C(=O)Nc2ccc([N+](=O)[O-])cc2C)cc1,0,0,?,?,0,0
CCOc1ccc(S(=O)(=O)N(CC(=O)N2CCC(C(N)=O)CC2)c2ccc(F)cc2)cc1,0,0,0,0,0,0
CCOc1ccccc1C=C1SC(=S)N(CC)C1=O,0,0,0,0,0,0
Cc1cccc(Cn2c(C)nc3c(N)c(C)c(C)cc32)c1,0,0,0,16.4µM,?,0
CC(=O)Nc1ccc(NC(=O)[C@@H](NC(=O)c2ccccc2F)C(C)C)cc1,0,0,0,0,0,0
CCOC(=O)c1c(C)n(C)c2ccc(OCC(O)CNC(CC)CO)cc12 (stereo unspecified),0,0,0,0,0,0
O=S1(=O)C=C(Sc2nc3cc(Cl)ccc3o2)c2ccccc21,5.2µM,?,0.58µM,0.46µM,?,5.2µM
COc1ccc(N2CCN(Cc3nc(Cc4cccc(F)c4)no3)C(C)C2)cc1 (stereo unspecified),0,0,0,18µM,0,0
COc1cccc(C2C(C(=O)Nc3ccccc3)=C(C)N=c3s/c(=C/c4ccc(OCC(=O)O)cc4)c(=O)n32)c1 (stereo unspecified),0,0,0,0,0,0
Cc1ccc(CNC(=O)CN(c2ccc(Cl)cc2)S(C)(=O)=O)cc1,0,0,0,0,0,0
O=S(=O)(c1ccc(Cl)cc1Cl)n1ccnc1,-,0,0,0,?,-
COc1ccc(/C=N/NC(=O)c2cc(-c3ccccc3)nc3ccccc23)cc1O,0,0,10µM,1.3µM,0,0
Cc1ccc2c(c1)c1c3n2CCCN(Cc2ccccc2)C3CCC1 (stereo unspecified),0,?,?,?,0,0
COc1ccc(C2CCN(Cc3cccnc3)CC2O)cc1 (stereo unspecified),0,0,0,0,0,0
CSc1ccc(CCNC(=O)c2ccc(-c3nc(COc4ccccc4)c(C)o3)cc2)cc1,-,0,0,0,0,-
COc1ccc(CCNC(=O)[C@@H](NC(=O)N2CCn3c2nc2ccccc23)C(C)C)cc1OC,0,?,?,?,0,0
